# Results reported in the supplement of paper PMC12067093, “Discovery and optimisation of a covalent ligand for TRIM25 and its application to targeted protein ubiquitination” (Chemical Science, 2025).
# About 21,000 targets were measured; listed, in parts, are those with the largest changes and a random draw of the rest.
# Compound: Cc1cc(ccc1-c1ccccc1)C(=O)N1CCCN(CC1)C(=O)CCl [compound 10]
# Assay: probe-labelled cysteine peptide fold change vs DMSO (competition) (log2 fold change); higher = less target engagement (more negative = stronger competition)
# Settings: THP-1, incubation time: 4 h
# 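Further: competitive profiling in live THP-1 cells: cysteine peptides tagged with an iodoacetamide desthiobiotin (IA-DTB) probe, intensity after compound treatment relative to DMSO-treated cells.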
# Chain of UniProt P11717 (P11717 whole entry, looked up): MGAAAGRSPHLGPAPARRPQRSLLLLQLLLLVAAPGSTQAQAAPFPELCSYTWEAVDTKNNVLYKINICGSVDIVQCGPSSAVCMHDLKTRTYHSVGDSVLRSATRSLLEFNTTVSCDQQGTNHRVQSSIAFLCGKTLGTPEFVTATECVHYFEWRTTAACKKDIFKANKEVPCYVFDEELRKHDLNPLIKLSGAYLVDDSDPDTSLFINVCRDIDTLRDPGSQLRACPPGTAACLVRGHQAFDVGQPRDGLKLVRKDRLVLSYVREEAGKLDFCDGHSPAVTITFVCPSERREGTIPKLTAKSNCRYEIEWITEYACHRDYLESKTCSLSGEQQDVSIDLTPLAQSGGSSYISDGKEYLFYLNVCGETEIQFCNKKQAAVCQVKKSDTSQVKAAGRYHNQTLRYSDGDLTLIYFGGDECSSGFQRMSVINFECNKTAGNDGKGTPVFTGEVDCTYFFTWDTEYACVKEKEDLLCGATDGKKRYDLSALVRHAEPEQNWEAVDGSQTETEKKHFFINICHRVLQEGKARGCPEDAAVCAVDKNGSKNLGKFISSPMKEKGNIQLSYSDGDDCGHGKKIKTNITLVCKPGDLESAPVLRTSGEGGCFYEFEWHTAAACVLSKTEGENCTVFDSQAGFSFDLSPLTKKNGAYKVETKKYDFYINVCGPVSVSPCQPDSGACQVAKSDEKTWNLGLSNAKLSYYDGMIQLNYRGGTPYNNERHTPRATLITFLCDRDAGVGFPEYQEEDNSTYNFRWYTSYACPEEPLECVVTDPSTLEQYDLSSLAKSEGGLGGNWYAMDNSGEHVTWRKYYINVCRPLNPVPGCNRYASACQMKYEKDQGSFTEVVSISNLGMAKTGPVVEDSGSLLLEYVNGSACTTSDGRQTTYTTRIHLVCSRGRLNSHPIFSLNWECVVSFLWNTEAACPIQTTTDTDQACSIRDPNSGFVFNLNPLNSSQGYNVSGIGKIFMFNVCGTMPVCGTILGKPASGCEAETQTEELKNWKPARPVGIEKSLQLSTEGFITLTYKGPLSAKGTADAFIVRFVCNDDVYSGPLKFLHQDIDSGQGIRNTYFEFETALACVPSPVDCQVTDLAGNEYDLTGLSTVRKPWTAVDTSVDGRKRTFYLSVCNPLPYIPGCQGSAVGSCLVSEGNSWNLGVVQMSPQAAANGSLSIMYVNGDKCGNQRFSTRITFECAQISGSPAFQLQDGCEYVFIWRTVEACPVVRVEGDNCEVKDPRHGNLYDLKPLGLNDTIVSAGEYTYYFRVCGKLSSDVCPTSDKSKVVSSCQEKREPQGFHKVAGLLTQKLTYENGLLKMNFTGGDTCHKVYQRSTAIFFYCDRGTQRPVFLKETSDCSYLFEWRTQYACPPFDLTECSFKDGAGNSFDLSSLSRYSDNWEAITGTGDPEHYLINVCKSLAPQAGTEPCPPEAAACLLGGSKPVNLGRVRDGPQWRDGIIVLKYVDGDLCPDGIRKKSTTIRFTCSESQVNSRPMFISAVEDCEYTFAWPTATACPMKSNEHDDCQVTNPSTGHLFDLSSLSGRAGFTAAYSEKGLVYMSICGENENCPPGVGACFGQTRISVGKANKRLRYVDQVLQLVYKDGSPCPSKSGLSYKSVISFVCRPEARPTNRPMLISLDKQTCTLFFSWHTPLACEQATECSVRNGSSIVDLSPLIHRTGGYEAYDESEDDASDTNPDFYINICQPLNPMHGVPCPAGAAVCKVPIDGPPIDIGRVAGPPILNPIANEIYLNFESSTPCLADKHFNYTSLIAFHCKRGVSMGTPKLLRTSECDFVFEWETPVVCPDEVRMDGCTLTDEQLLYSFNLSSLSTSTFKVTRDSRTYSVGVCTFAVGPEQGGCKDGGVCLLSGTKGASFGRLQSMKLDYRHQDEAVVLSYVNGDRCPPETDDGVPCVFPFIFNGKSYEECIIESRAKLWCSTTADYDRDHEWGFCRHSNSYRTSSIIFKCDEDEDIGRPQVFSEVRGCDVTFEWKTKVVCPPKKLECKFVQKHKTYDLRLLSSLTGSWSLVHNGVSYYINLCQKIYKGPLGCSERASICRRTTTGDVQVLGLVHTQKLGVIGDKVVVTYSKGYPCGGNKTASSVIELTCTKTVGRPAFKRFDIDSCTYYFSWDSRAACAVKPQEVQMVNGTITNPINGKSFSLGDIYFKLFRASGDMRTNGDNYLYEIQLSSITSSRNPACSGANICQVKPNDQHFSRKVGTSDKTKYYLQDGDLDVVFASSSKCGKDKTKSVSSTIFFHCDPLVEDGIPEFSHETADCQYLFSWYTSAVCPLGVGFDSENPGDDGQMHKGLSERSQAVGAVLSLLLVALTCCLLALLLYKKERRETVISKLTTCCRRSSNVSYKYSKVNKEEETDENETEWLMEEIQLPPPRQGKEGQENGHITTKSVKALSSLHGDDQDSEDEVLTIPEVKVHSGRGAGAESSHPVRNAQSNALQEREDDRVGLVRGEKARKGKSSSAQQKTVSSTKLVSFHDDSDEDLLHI
# Chain of UniProt P28838 (P28838 whole entry, looked up): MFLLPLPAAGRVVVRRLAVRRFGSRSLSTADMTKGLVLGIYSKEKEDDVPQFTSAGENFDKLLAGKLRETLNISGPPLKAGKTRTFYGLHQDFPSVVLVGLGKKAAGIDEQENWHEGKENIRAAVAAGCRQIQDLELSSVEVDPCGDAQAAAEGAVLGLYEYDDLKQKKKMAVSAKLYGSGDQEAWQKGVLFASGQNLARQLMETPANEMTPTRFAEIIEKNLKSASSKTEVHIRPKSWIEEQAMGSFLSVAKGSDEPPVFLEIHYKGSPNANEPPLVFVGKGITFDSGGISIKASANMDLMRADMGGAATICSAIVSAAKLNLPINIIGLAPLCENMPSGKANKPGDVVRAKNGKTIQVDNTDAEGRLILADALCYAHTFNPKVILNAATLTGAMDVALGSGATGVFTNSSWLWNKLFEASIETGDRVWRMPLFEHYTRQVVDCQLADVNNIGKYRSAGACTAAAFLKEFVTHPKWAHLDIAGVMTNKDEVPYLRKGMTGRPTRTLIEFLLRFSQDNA
# Chain of UniProt P41252 (P41252 whole entry, looked up): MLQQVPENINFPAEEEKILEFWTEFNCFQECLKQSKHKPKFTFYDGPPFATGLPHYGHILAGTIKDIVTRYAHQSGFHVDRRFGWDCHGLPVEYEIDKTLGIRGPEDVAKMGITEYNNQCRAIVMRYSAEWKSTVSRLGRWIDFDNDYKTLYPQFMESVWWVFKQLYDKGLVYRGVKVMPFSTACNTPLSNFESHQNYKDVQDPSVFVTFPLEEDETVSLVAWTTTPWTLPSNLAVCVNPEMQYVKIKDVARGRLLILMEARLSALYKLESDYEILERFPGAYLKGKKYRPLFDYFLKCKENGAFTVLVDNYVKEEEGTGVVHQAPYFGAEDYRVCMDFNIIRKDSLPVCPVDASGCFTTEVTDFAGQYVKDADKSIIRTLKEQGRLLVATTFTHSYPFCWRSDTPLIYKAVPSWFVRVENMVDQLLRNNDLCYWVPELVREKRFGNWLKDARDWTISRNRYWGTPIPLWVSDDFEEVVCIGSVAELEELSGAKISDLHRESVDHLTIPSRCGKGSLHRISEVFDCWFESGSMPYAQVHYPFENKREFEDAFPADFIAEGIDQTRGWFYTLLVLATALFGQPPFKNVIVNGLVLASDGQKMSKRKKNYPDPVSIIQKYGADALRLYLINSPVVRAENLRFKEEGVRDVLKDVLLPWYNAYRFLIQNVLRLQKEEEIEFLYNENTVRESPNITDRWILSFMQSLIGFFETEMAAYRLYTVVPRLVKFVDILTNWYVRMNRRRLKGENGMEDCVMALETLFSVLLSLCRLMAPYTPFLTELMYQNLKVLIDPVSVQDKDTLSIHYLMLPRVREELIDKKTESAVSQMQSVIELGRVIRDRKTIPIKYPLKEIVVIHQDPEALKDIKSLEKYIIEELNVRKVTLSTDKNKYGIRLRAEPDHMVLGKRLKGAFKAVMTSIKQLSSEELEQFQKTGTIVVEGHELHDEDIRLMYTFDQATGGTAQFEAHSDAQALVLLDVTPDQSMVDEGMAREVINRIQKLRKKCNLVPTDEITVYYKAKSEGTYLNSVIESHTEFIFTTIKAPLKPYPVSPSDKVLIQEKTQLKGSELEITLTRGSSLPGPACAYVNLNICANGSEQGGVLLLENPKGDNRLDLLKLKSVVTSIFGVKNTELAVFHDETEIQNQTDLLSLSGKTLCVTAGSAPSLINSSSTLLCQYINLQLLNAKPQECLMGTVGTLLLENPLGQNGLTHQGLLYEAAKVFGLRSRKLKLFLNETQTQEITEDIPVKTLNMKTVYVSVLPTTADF
# Chain of UniProt Q96CX2 (Q96CX2 whole entry): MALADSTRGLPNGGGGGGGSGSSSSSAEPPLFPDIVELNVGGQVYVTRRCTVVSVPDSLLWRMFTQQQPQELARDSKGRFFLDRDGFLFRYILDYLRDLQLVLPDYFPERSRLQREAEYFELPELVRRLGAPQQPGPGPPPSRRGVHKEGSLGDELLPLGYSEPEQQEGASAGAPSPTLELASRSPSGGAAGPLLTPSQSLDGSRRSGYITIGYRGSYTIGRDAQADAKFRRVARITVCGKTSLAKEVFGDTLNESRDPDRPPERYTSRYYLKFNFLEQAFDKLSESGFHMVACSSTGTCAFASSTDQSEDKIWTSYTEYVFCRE
# Chain of UniProt P50213 (P50213 whole entry, looked up): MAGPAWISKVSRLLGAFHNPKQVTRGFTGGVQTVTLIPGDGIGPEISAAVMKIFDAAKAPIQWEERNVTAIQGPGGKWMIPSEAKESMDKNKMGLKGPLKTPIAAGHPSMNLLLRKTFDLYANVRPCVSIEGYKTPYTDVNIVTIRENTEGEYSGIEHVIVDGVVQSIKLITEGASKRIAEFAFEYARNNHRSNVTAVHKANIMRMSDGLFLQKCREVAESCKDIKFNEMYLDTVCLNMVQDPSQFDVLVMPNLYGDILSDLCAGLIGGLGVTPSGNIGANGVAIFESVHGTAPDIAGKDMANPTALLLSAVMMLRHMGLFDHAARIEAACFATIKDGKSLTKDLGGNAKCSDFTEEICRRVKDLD
Target,probe-labelled cysteine peptide fold change (10 µM),probe-labelled cysteine peptide fold change (50 µM)
LDHD_Q86WU2_63_CEPPDAVVWPQNVEQVSR (UniProt Q86WU2),-0.334,0.36
HSPA4L_O95757_540_CHAEHTPEEEIDHTGAK (UniProt O95757),-0.0538,-0.483
IL1RAP_Q9NPH3_332_SYVCHAR (UniProt Q9NPH3),-0.0813,-0.034
LDLR_P01130_377+379_CQCEEGFQLDPHTK (UniProt P01130),-0.198,0.243
HSD17B11_Q8NBQ5_215+217_TTCLCPNFVNTGFIK (UniProt Q8NBQ5),0.115,-0.449
IKZF1_Q13422_175+178_CHLCNYACR (UniProt Q13422),-0.0534,-0.482
ITGB2_P05107_472_CDTGYIGK (UniProt P05107),0.101,-0.117
HMOX2_P30519_265_CPFYAAEQDK (UniProt P30519),-0.451,-2.31
IARS_P41252_400_LLVATTFTHSYPFCWR (UniProt P41252),0.0125,0.177
HSP90AA1_P07900_597+598_LVTSPCCIVTSTYGWTANMER (UniProt P07900),0.115,-0.354
KDM3A_Q9Y4C1_467_AGVNSDSPNNCSGK (UniProt Q9Y4C1),-0.0265,0.0124
IQGAP1_P46940_57_RWMEACLGEDLPPTTELEEGLR (UniProt P46940),0.00789,0.0214
KPNA5_O15131_238_NAVWALSNLCR<|>KPNA6_O60684_238_NAVWALSNLCR<|>KPNA1_P52294_240_NAVWALSNLCR (UniProt P52294+O60684+O15131),0.0157,-0.339
KIDINS220_Q9ULH0_867_FLVTSATNGDVPCSDTTGIQEDADRR (UniProt Q9ULH0),-0.0872,-0.0611
KDM4C_Q9H3R0_14_MEVAEVESPLNPSCK (UniProt Q9H3R0),0.236,0.0354
HNRNPU_Q00839_648_GNFTLPEVAECFDEITYVELQK (UniProt Q00839),0.16,0.0148
HNRNPK_P61978_184+185_LFQECCPHSTDRVVLIGGKPDR (UniProt P61978),-0.234,-1.28
KPNB1_Q14974_392_DAAVMAFGCILEGPEPSQLK (UniProt Q14974),0.132,0.441

Target,probe-labelled cysteine peptide fold change (10 µM),probe-labelled cysteine peptide fold change (50 µM)
IPO4_Q8TEX9_726_KAAHEALGQFCCALHK (UniProt Q8TEX9),-0.0458,-0.126
HSP90AA1_P07900_598_LVTSPCCIVTSTYGWTANMER (UniProt P07900),-0.00946,0.102
LAP3_P28838_376_LILADALCYAHTFNPK (UniProt P28838),0.0434,0.0196
KCTD12_Q96CX2_50_CTVVSVPDSLLWR (UniProt Q96CX2),0.0972,-0.28
IGF2R_P11717_1856_DGGVCLLSGTK (UniProt P11717),-0.0968,-0.169
LANCL2_Q9NS86_248_CPLLYQWHR (UniProt Q9NS86),-0.115,0.026
HSPH1_Q92598_796_ELNNTCEPVVTQPKPK (UniProt Q92598),0.108,-0.8
IPO4_Q8TEX9_726_AAHEALGQFCCALHK (UniProt Q8TEX9),-0.0691,-0.471
HNRNPLL_Q8WVV9_505_TLSGLLEWECKTDAVEALTALNHYQIR (UniProt Q8WVV9),-0.0924,-0.402
KPNA6_O60684_427_YLVSLGCIKPLCDLLTVMDSK (UniProt O60684),-0.101,-0.85
IKBKB_O14920_716_KSEELVAEAHNLCTLLENAIQDTVR (UniProt O14920),0.0153,-0.00819
KPNB1_Q14974_765_ESCLEAYTGIVQGLKGDQENVHPDVMLVQPR (UniProt Q14974),0.414,-0.185
IFI16_Q16666_737_LTCFELAPK (UniProt Q16666),-0.11,-0.0776
KRT75_O95678_460_LLEGEECR<|>NEFH_P12036_411_LLEGEECR<|>KRT76_Q7RTS7_494_LLEGEECR<|>KRT74_Q86Y46_451_LLEGEECR<|>KRT73_Q8N1N4_443_LLEGEECR<|>KRT78_P02538_422_LLEGEECR<|>KRT6A_P13647_474_LLEGEECR<|>KRT6B_P35908_474_LLEGEECR<|>KRT5_P48668_479_LLEGEECR (UniProt P48668+P35908+P13647+Q86Y46+P02538+Q7RTS7+P12036+Q8N1N4+O95678),1.25,0.392
IMPACT_Q9P2X3_195_STFQAHLAPVVCPK (UniProt Q9P2X3),-0.422,-1.61
ILF2_Q12905_37_PFVPHIPFDFYLCEMAFPR (UniProt Q12905),0.0684,0.31
HSP90AB1_P08238_412_CLELFSELAEDK (UniProt P08238),0.16,0.151
IDH3A_P50213_331_IEAACFATIK (UniProt P50213),0.303,0.39
